# Measured values: PubChem BioAssay (NCATS)
# Values without a mark were called inactive. Records with an inconclusive call do not appear. Where a call stands in place of a potency, no number is given. Calls of active or inactive are those of the source. The call rests on the fitted dose curve; in most records, active means well fitted curve in the direction sought with a large enough effect; inconclusive means small, poorly fitted or top-dose-only effect, or another doubt; inactive means no such curve, though single readings can be large; an effect the other way counts as inactive or inconclusive.
# Key:
# [1] = molecular target: Phospholipid hydroperoxide glutathione peroxidase GPX4 (Homo sapiens) (UniProt P36969); assay: Primary qHTS Assay for Inhibitors of Recombinant Selenoprotein Glutathione Peroxidase 4 (GPX4) (AID 1845192); further: nearly all actives have a fitted effect of over 65% in size; further: potency means the concentration at half of the fitted maximal effect
# How it was run: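 GR-coupled readout: 100 nM GR, 1 mM GSH, 0.5 mM NADPH; NADPH fluorescence (ex 340/em 450 nm) read at t=0 and after 15 min RT. GPX4 200 nM, preincubated 30 min with compound; substrate 0.5 mM CHP.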
# [2] = molecular target: Luciferin 4-monooxygenase (Photinus pyralis) (UniProt P08659); assay: Primary firefly luciferase (FLuc) qHTS assay for identification of artifact compounds. (AID 1845220); further: nearly all actives have a fitted effect of over 60% in size
# How it was run: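 Reaction readout was CCD-imaged luminescence, taken 5 min after adding 10 nM purified firefly enzyme to compound-treated wells holding 10 uM luciferin and ATP in pH 7.6 buffer.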
# [3] = Primary fluorescence-based thiol-reactive (MSTI) qHTS assay for identification of artifact compounds. (AID 1845221); further: nearly all actives have a fitted effect of over 65% in size; further: potency means the concentration at half of the fitted maximal effect;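 on activity change, negative = thiol reactive: series mostly up to about 54 µM; thiol-reactive compounds lower the probe fluorescence signal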
# How it was run: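 Probe: MSTI 4 uM, PBS pH 7.4, 2% DMSO. Incubation 1 h, RT, light-protected. Readout fluorescence 525/598 nm.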
# [4] = tested on: Nanoluciferase (engineered Oplophorus gracilirostris luciferase); assay: Primary Nanoluciferase (NLuc) qHTS assay for identification of artifact compounds. (AID 1845222);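 further: NLuc secreted into diluted conditioned medium of S16 cells; series mostly up to about 54 µM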
# How it was run: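 Concentration-response data were obtained by luminescence after 5 min with Nano-Glo substrate at 1:100. The enzyme was diluted S16 NLuc-expressing cell medium, preincubated with compound for 15 min at RT. Curves were fitted with a 4-parameter Hill model.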
# [5] = Primary redox qHTS assay for identification of artifact compounds. (AID 1845223)
# How it was run: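 Amplex Red (25 uM) and HRP (250 mU/mL) in HBSS, with compounds for 15 min, then 250 uM DTT for 30 min, room temperature, dark. Fluorescence 525/598 nm read; normalized to DMSO and 10 uM DA3003; Hill fit.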
# Chain of Phospholipid hydroperoxide glutathione peroxidase GPX4 (Homo sapiens) (P36969 whole entry, looked up): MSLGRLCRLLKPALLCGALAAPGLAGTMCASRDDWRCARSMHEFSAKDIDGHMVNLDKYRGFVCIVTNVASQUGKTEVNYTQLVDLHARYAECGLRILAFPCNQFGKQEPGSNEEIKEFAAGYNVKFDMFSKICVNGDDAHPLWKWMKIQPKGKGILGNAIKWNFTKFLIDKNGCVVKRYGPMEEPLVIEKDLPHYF
Structure (SMILES),Potency [1],Potency [2],Potency [3],Potency [4],Potency [5],outcome [2],"activity change, negative = thiol reactive [3]","activity, negative = inhibition [4]",redox activity (% of DA3003) [5]
CCS(=O)(=O)N1CCN(c2ccc(Nc3ncc(C(N)=O)c(NC4CC4)n3)cc2)CC1,inactive,inactive,2.99 µM (active),inactive,inactive,–,–,–,–
C[C@@H]1O[C@@H](O[C@@H]2CO[C@@H](O[C@H]3CC[C@@]4(C)C(CC[C@]5(C)C4CC=C4[C@@H]6CC(C)(C)CC[C@]6(C(=O)O[C@@H]6O[C@H](CO)[C@@H](O)[C@H](O)[C@H]6O)CC[C@]45C)[C@]3(C)CO)[C@H](O)[C@H]2O[C@@H]2O[C@H](CO)[C@@H](O)[C@H](O)[C@H]2O)[C@H](O)[C@H](O)[C@H]1O (stereo not given in full),inactive,–,–,–,–,inactive [at 11.6 µM],216% [at 11.5 µM],-0.413% [at 11.6 µM],7.97% [at 11.5 µM]
CC1CCC2(OC1)OC1CC3C4CCC5C[C@@H](O[C@@H]6O[C@H](CO[C@@H]7OC[C@@H](O)[C@H](O)[C@H]7O)[C@H](O)[C@H](O)[C@H]6O)CC[C@]5(C)C4CC[C@]3(C)C1C2C (stereo not given in full),inactive,inactive,inactive,inactive,inactive,–,–,–,–
C=C1CCCC2(C)CC3(OC)OC(=O)C(C)=C3CC12 (stereo not given),inactive,inactive,inactive,inactive,inactive,–,–,–,–
CC1(C)CCCC2(C)C=C(C(=O)O)C(O)CC12 (stereo not given),inactive,inactive,inactive,inactive,inactive,–,–,–,–
COc1ccc(N(C)c2nc(C)nc3ccccc23)cc1,inactive,inactive,inactive,inactive,inactive,–,–,–,–
CC(=O)OC1C(O)C2C(C)C3=CC(=O)OC3(O)CC2C2(C)CCCC(C)(CO)C12 (stereo not given),inactive,inactive,inactive,inactive,inactive,–,–,–,–
C[C@@H]1CC[C@]2(C(=O)O)CC[C@]3(C)C(=CCC4[C@@]5(C)CC[C@H](O)C(C)(C)C5C(O)C[C@]43C)[C@@H]2[C@]1(C)O (stereo not given in full),inactive,inactive,13 µM (active),inactive,inactive,–,–,–,–
O=C(O)Cc1cn(C2OCC(O)C(O)C2O[C@@H]2O[C@H](CO)[C@@H](O)[C@H](O)[C@H]2O)c2ccccc12 (stereo not given in full),inactive,inactive,inactive,inactive,inactive,–,–,–,–
CC12CCC(C(OC3OC(COC4OCC(O)(CO)C4O)C(O)C(O)C3O)C1)C(C)(C)O2 (stereo not given),inactive,inactive,inactive,inactive,inactive,–,–,–,–
CS(=O)(=O)N1CCC(NC(=O)c2[nH]ncc2NC(=O)c2c(Cl)cccc2Cl)CC1,inactive,inactive,inactive,inactive,inactive,–,–,–,–
O=C1CSc2ccccc2N1Cc1cccc(C(F)(F)F)c1,inactive,inactive,inactive,inactive,inactive,–,–,–,–
CC1=C(CCC(C)CC(=O)O)[C@@]2(C)CCCC(C)(C)C2CC1=O (stereo not given in full),inactive,inactive,inactive,inactive,inactive,–,–,–,–
CCCCNc1ncc2c(-c3ccc(F)cc3)nn(CC3CCC(N)CC3)c2n1 (stereo not given),inactive,inactive,inactive,inactive,inactive,–,–,–,–
Cc1ccc(S(=O)(=O)n2ccc(-c3c(-c4ccc(Cl)cc4)noc3C)n2)cc1,inactive,inactive,inactive,inactive,inactive,–,–,–,–
COc1ccc(-c2ccc3c(N4CCOCC4)nc(N4CC(C)OC(C)C4)nc3n2)cc1CO (stereo not given),22.7 µM (active),inactive,inactive,inactive,inactive,–,–,–,–
COc1ccc(Cl)c(Nc2nc3ccccc3nc2NS(=O)(=O)c2cccc(NC(=O)C(C)(C)N)c2)c1,inactive,inactive,inactive,inactive,inactive,–,–,–,–
CC(C)(C)Nc1nc2cc(Cl)c(Cl)cc2nc1S(C)(=O)=O,inactive,inactive,inactive,inactive,inactive,–,–,–,–
C=C1CC[C@@H]2[C@](C)(CO[C@@H]3O[C@H](CO)[C@@H](O)[C@H](O)[C@H]3O)[C@H](O)CC[C@@]2(C)[C@@H]1C/C=C1/C(=O)OC[C@H]1O,inactive,inactive,13 µM (active),inactive,inactive,–,–,–,–
C[C@@H]1C[C@@H]([C@@H](O)C(C)(C)O)O[C@H]2C[C@@]3(C)C(=C12)C[C@H](O)[C@H]1[C@@]2(C)CCC(=O)C(C)(C)C2CC[C@@]13C (stereo not given in full),inactive,inactive,inactive,inactive,inactive,–,–,–,–
CC[C@@](C)(Nc1ccnc(-c2c[nH]c3ncccc23)n1)C(=O)NCC(F)(F)F,inactive,inactive,inactive,inactive,inactive,–,–,–,–
O=c1[nH]ccc2cc(OC3CCNCC3)ccc12,inactive,inactive,inactive,inactive,inactive,–,–,–,–
COc1ccccc1NC(=O)OCC1CCN(C(=O)OC(C)(C)C)CC1,inactive,inactive,inactive,inactive,inactive,–,–,–,–
